# Measurements published in article PMC7862700, “An all-to-all approach to the identification of sequence-specific readers for epigenetic DNA modifications on cytosine”.
# What was measured:
# Assay in all cases: DAPPL (digital affinity profiling via proximity ligation, sequencing); 10 mM Tris-HCl pH 7.5, 50 mM NaCl, 1 mM DTT, 4% glycerol, room temperature, 30 min; GST-TFs on glutathione beads, 16-mer random dsDNA library, 0.1% formaldehyde crosslink after washing; high values mean tight binding
# Conditions in all cases: protein: recombinant; tags: N-terminal GST; dsDNA, one strand shown
# [1] = target: T1, SPIC (Homo sapiens, UniProt Q8N5J4 1-248)
# T1 sequence: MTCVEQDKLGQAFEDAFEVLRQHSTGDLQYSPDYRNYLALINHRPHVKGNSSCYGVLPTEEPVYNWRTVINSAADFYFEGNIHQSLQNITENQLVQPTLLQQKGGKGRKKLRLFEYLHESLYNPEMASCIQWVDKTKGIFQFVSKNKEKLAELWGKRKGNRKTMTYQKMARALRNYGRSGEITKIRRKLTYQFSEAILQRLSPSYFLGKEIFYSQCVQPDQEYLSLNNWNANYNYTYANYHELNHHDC
# Outline: (§1)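 Binding signal is each hexamer's read frequency for a factor divided by its frequency in the tag-only sample. The factors were GST-fused human transcription factors from yeast, captured on glutathione beads, DNA-barcoded and pooled with that sample. Pools were incubated with 200 nmole of a random double-stranded 16-mer DNA library in Tris/NaCl/DTT/glycerol buffer at room temperature for 30 min, then washed, crosslinked with 0.1% formaldehyde, proximity-ligated with BsaI/T4 ligase (1 h, 37 °C), PCR-amplified and sequenced on an Illumina NextSeq500.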
# [2] = target: ELF4 (Homo sapiens, UniProt Q99607 1-663)
# Outline: as §1
# [3] = target: T2, ELK4 (Homo sapiens, UniProt P28324-2 1-405)
# T2 sequence: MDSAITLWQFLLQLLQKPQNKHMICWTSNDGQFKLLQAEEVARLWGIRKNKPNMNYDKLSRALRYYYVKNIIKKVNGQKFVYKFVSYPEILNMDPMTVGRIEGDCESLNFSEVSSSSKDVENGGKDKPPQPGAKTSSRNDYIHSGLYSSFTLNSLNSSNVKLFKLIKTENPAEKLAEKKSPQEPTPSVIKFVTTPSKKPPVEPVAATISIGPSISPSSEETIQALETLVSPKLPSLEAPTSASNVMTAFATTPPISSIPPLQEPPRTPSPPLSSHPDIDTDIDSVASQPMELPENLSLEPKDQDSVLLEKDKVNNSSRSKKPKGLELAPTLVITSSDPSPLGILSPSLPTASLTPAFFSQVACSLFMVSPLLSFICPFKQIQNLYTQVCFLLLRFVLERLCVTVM
# Outline: as §1
# [4] = target: T3, ETV2 (Homo sapiens, UniProt O00321 1-342)
# T3 sequence: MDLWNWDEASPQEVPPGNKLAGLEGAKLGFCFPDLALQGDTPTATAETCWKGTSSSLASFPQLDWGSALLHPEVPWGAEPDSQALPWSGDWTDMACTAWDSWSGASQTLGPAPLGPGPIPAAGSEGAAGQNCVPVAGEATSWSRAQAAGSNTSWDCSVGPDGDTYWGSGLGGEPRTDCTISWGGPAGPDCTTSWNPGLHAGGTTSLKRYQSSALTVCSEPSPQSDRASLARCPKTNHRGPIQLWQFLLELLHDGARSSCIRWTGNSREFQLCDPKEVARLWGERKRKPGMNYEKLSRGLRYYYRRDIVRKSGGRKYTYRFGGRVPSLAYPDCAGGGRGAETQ
# Outline: as §1
# [5] = target: T4, ELF3 (Homo sapiens, UniProt P78545 1-371)
# T4 sequence: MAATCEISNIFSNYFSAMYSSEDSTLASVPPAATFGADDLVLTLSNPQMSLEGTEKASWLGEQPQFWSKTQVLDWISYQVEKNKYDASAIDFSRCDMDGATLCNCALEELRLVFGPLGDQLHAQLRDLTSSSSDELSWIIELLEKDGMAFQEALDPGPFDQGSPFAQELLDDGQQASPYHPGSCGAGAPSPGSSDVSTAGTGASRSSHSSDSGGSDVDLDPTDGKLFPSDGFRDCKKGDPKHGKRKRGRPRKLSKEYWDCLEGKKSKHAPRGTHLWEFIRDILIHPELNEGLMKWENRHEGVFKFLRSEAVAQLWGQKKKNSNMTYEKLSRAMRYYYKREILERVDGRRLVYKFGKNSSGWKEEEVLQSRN
# Outline: as §1
# [6] = target: T5, ERF (Homo sapiens, UniProt P50548 1-548)
# T5 sequence: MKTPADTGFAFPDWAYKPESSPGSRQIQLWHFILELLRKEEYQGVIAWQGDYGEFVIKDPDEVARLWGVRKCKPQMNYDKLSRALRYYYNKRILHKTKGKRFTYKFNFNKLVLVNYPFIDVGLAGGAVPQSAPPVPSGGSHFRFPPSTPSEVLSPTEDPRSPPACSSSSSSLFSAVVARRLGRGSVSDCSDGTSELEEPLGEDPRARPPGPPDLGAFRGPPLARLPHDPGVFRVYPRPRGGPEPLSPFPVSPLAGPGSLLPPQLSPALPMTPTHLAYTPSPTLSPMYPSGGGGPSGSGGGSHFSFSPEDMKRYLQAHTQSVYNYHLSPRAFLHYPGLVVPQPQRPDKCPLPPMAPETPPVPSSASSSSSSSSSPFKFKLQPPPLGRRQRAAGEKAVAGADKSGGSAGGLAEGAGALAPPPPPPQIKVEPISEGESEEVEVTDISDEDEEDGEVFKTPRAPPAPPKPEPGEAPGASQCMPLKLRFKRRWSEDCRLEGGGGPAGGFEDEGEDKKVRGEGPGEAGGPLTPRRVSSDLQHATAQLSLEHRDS
# Outline: as §1
# [7] = target: T6, ETV3L (Homo sapiens, UniProt Q6ZN32 1-361)
# T6 sequence: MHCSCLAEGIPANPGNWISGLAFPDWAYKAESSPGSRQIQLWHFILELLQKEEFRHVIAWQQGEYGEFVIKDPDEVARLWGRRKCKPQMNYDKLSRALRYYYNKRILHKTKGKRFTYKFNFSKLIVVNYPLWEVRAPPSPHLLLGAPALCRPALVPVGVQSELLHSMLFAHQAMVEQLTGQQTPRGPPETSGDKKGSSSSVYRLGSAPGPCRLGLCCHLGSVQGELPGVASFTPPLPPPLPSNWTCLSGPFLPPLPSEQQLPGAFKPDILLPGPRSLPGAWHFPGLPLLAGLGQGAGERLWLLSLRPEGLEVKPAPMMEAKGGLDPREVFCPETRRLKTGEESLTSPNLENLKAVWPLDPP
# Outline: as §1
# [8] = target: T7, ETS2 (Homo sapiens, UniProt P15036 1-469)
# T7 sequence: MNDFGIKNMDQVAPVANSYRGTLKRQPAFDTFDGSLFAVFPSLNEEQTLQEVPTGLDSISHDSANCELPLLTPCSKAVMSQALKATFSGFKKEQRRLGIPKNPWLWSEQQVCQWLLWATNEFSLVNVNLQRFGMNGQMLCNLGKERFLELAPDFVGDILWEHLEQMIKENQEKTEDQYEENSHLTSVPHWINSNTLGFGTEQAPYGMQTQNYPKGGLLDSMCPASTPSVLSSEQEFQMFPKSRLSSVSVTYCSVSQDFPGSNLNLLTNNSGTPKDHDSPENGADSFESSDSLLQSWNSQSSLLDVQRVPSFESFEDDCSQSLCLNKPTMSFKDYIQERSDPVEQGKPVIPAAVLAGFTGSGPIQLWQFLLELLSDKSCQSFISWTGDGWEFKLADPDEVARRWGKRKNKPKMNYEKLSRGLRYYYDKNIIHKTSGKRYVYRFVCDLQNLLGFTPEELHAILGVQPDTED
# Outline: as §1
# [9] = target: T8, ETV7 (Homo sapiens, UniProt Q9Y603 1-341)
# T8 sequence: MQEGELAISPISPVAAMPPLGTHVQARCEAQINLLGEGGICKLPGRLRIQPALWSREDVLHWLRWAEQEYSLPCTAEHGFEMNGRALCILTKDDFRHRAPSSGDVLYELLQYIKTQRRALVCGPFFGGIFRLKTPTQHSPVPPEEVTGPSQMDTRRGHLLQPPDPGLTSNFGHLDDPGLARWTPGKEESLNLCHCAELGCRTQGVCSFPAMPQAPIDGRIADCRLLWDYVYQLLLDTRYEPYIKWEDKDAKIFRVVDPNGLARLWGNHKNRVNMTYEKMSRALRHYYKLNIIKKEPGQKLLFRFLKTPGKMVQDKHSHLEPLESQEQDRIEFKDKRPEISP
# Outline: as §1
# [10] = target: ETV6 (Homo sapiens, UniProt P41212 1-452)
# Outline: as §1
# ELF4, sequence (Q99607 whole entry): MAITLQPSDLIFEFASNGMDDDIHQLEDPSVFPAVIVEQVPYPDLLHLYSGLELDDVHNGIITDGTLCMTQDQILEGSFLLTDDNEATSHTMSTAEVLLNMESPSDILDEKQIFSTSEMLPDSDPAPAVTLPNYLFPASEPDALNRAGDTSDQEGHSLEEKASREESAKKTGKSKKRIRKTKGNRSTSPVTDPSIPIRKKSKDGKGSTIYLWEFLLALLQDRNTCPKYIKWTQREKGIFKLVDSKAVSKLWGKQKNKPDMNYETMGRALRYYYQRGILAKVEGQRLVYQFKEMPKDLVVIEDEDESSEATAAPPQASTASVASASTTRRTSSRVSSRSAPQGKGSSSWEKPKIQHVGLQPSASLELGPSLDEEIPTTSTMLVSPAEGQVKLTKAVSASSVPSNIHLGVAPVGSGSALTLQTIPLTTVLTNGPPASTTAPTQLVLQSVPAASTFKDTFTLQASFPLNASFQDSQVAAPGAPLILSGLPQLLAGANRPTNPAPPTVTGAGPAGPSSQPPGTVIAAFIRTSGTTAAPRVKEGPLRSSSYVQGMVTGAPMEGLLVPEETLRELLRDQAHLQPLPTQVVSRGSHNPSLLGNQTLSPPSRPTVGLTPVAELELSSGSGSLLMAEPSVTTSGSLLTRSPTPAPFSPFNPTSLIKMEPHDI
# ETV6, sequence (P41212 whole entry): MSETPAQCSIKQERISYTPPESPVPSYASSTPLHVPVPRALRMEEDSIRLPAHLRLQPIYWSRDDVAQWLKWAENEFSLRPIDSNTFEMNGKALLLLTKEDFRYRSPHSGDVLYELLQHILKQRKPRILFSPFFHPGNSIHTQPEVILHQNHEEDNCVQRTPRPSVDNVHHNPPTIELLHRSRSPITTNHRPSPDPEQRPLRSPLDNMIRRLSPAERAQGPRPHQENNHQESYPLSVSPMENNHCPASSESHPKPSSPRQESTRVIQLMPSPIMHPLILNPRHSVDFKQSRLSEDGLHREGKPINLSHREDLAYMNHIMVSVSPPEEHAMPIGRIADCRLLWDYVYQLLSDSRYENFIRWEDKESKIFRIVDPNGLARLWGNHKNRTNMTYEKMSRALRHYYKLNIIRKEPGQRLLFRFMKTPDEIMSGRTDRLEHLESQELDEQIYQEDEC
sequence,measurement,setting,value
CATTGC,binding signal,[1],"1.16 fold enrichment (6-mer frequency, TF over GST control)"
same,binding signal,[2],"1.11 fold enrichment (6-mer frequency, TF over GST control)"
same,binding signal,[3],"1.04 fold enrichment (6-mer frequency, TF over GST control)"
same,binding signal,[4],"1.3 fold enrichment (6-mer frequency, TF over GST control)"
same,binding signal,[5],"1.04 fold enrichment (6-mer frequency, TF over GST control)"
same,binding signal,[6],"1.11 fold enrichment (6-mer frequency, TF over GST control)"
same,binding signal,[7],"1.08 fold enrichment (6-mer frequency, TF over GST control)"
same,binding signal,[8],"1.17 fold enrichment (6-mer frequency, TF over GST control)"
same,binding signal,[9],"1.14 fold enrichment (6-mer frequency, TF over GST control)"
same,binding signal,[10],"1.09 fold enrichment (6-mer frequency, TF over GST control)"
